Sampled rows, rich in hits. Any-hit rate of the full collection: about 4.7%.
ATG4B inhibitor = ATG4B protease inhibitors, primary screen, biochemical, fluorescence, uHTS; ATG4B cleavage of LC3-PLA2, NBD-HPC fluorescence, 1 h; inhibition, % at 8.33 µM; actives 0.51% (n = 340,000); AID 504462, 2011; in the data active = inhibition above about 40%
Target sequence (Q9Y4P1 whole entry, looked up): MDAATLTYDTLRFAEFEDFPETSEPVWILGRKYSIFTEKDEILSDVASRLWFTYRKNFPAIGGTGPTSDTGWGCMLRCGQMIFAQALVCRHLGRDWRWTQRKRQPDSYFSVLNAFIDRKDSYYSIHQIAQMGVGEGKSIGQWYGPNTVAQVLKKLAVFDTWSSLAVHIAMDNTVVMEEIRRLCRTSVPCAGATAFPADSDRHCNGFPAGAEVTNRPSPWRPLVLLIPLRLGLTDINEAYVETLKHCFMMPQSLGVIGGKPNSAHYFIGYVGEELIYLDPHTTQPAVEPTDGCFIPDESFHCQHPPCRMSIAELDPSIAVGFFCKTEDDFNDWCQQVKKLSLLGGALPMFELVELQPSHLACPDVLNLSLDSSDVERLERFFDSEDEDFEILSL
tim10-1 inh = growth inhibitors of tim10-1 mutant yeast, primary screen, luminescence, uHTS; S. cerevisiae tim10-1 ts strain growth, BacTiter-Glo, 24 h; inhibition, % at 20 µM; actives 2.2% (n = 330,000);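 active = inhibition of at least 40%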;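 also: mutant grown at 25 °C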
tim23-1 inh = growth inhibitors of tim23-1 mutant yeast, primary screen, luminescence, uHTS | inhibition, % at 20 µM | actives 1.3% (n = 330,000) | S. cerevisiae tim23-1 growth, BacTiter-Glo luminescence, 24 h;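 active = growth inhibition of the mutant yeast at or above 50%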;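 also: temperature-sensitive mutant grown at 25 °C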
TIM10 inh = growth inhibitors of isogenic TIM10 control yeast, primary screen, counter-screen for tim10-1 yeast inhibitor project, luminescence, uHTS. inhibition, % at 10 µM. actives 1.4% (n = 330,000). S. cerevisiae TIM10 strain growth, BacTiter-Glo luminescence, 24 h;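 active = inhibition of 40% or more at the single tested concentration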;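 also: wild-type TIM10 isogenic control strain grown at permissive 25 °C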
SKKanGAS inh = S. pyogenes SKKanGAS growth inhibitors in kanamycin, primary screen, streptokinase expression inhibitor project, SKKanGAS strain, BacTiter-Glo luminescence; inhibition, % at 7.5 µM; actives 1.3% (n = 300,000); 6 h;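 active = mean replicate score, as percent of positive control median, at least 50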;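 also: strain carries kanamycin resistance gene driven by streptokinase promoter and grows in 40 µg/ml kanamycin; loss of luminescence reflects streptokinase promoter inhibition or plain growth inhibition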
PfHsp90 set2 = growth inhibition of PfHsp90-expressing yeast, primary screen, antimalarial PfHsp90 inhibitor project, S. cerevisiae, BacTiter-Glo luminescence, single point, set 2; BacTiter-Glo ATP, 48 h; yeast lacking PDR1 and PDR3 efflux regulators; inhibition, % at 9.4 µM; actives 0.32% (n = 310,000);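 active = every replicate shows inhibition above about 80%, whatever the replicate mean, limit read from the data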
Numbers stand for hits; 0 = inactive; - = not tested or not shown.

SMILES	ATG4B inhibitor	tim10-1 inh	tim23-1 inh	TIM10 inh	SKKanGAS inh	PfHsp90 set2
CC(C)COc1ccc(C(=O)OCC(=O)NCc2cccs2)cc1	0	0	0	0	-	0
O=C1OC(c2ccccc2)=C/C1=C/N1CCOCC1	0	0	0	0	0	0
O=C1C2C(c3ccccc3)CC=CC2[C@H](c2ccoc2)N1Cc1ccccc1 (stereo not given in full)	0	0	0	0	0	0
COc1ccccc1OCCCn1c(C)c(C#N)c2ccccc21	0	0	0	0	61.8	0
O=C(CCCC(=O)Nc1cccc(Br)c1)N/N=C/c1cc([N+](=O)[O-])ccc1O	0	0	0	0	99	0
NC(=O)c1oc2ccccc2c1NC(=O)c1nc2ccccc2s1	0	0	0	0	0	0
O=C(N=Nc1c(O)[nH]c2ccccc12)c1cc(NS(=O)(=O)c2cccs2)cc(NS(=O)(=O)c2cccs2)c1	0	0	0	0	0	-
CCCc1nc2oc3c(NCC4CCCO4)ncnc3c2c2c1COC(C)(C)C2 (stereo not given)	0	0	0	0	0	0
Fc1ccccc1CSc1ncn[nH]1	0	0	0	0	0	-
COc1ccc(OC)c(/C=N/n2c(COc3ccccc3)n[nH]c2=S)c1	0	0	0	0	0	0
COC(=O)c1c(C)[nH]c(C(=O)OCC(=O)N(CC(C)C)c2c(N)n(Cc3ccccc3)c(=O)[nH]c2=O)c1C	0	0	0	0	67	0
CO[C@H]1C=CO[C@@]2(C)Oc3c(C)c(O)c4c(O)c(c5c(c4c3C2=O)NC2(CCN(CC(C)C)CC2)N=5)=NC(=O)C(C)=CC=C[C@H](C)[C@H](O)[C@@H](C)[C@@H](O)[C@@H](C)[C@H](OC(C)=O)[C@@H]1C	-	-	-	-	106	-
Cc1cc(C)c(S(=O)(=O)NCC23C=CC(O2)C2C(=O)N(c4ccccc4)C(=O)C23)c(C)c1 (stereo not given)	0	0	0	0	0	103.9
C/C(=C/CCC(C)C1CCC2(C)C3CCC4C(C)(C)C(=O)CCC4(C)C3=CCC12C)C(=O)O (stereo not given)	-	-	-	-	105	-
S=c1[nH]ncn1/N=C/c1ccccc1	0	0	0	0	0	0
COc1ccccc1-n1c(SCC(=O)OC(C)C)nc2cccnc21	0	0	0	0	0	0
CCn1ccnc1CN(C)Cc1cn(-c2cccc(C)c2)nc1-c1cccc(F)c1	0	0	0	0	0	0
CC(C)(C)c1cc[n+](C2=C([O-])c3ccccc3C(=O)/C2=N\S(=O)(=O)c2cccs2)cc1	0	0	0	0	56	-
CCOC(=O)CCC(=O)O[C@H]1[C@H](O[C@@H]2[C@@H](C)[C@H](O[C@H]3C[C@@](C)(OC)[C@@H](O)[C@H](C)O3)[C@@H](C)C(=O)O[C@H](CC)[C@@](C)(O)[C@H](O)[C@@H](C)C(=O)[C@H](C)C[C@@]2(C)O)O[C@H](C)C[C@@H]1N(C)C	0	-	-	-	104.7	0
C=C(C)c1cccc(C(C)(C)NC(=O)N(Cc2ccccc2)Cc2ccco2)c1	0	0	0	0	0	0
Cc1cccc2[nH]c3c(N4CC=C(c5ccc(F)cc5)CC4)ncnc3c12	0	0	0	0	82	-
CC(C)COc1ccc(-c2nn(-c3ccccc3)cc2/C=C2/SC(=S)N(CC(=O)O)C2=O)cc1	0	0	0	0	71.8	0
O=C(Nc1ccccc1C(F)(F)F)N1CCC(N2CCCCC2)CC1	0	0	0	0	0	0
COc1ccc(C(C#N)N2N=C(C)CC2(C)C)cc1OC (stereo not given)	0	0	0	0	0	0
COc1cc([N+](=O)[O-])cc(/C=N/NC(=O)c2cc(C)nc3ccccc23)c1O	0	0	0	0	106.4	0
SMILES	ATG4B inhibitor	tim10-1 inh	tim23-1 inh	TIM10 inh	SKKanGAS inh	PfHsp90 set2
CCOC(=O)/C(=C/c1ccc(N2CCC(c3ccccc3)=N2)cc1)C(C)=O	0	-	-	-	0	106
CCOC(=O)Cc1csc(NC(=O)c2ccc(C)cc2)n1	0	0	0	0	0	0
O=S(=O)(CCN1CCCC1)NCCNS(=O)(=O)c1ccc(F)cc1Br	0	-	-	-	-	0
COc1ccc(N2CCN(c3cc(C)c4ccc(C)cc4n3)CC2)cc1	0	0	0	0	0	0
O=C(C1CCN(C2CC(=O)N(c3ccc(Cl)cc3)C2=O)CC1)N1CCOCC1 (stereo not given)	0	0	0	0	0	0
O=C(/C=C/Nc1cccc([N+](=O)[O-])c1)c1ccco1	0	0	0	0	0	0
COc1ccccc1NC(=O)Nc1nc(CC(=O)Nc2ccc(OC)c(OC)c2)cs1	0	0	0	0	0	-

Source: PubChem
